According to PubChem BioAssay (EPA / NIEHS):
“And” between values parts separate entries of the source, which are not always exact repeats. Equal values may be shown once. Inconclusive results are not listed. More than one record can exist for a structure, and the calls need not agree. The source made the active and inactive calls. How the source made its calls, unless noted: active means hit-call score of the fitted dose curve at least 0.9, where 1 is the maximum; inactive means score below 0.9.

Assays:
[1] = CCTE_Shafer_MEA_acute_AB: CCTE's Alamar Blue Assay for Cytotoxicity in the Neural Acute Assay, Shafer Lab (AID 2284069; active means hit-call score of the fitted dose curve at least 0.9, where 1 is the maximum;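 further: active compounds lower the viability signal compared with DMSO wells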)
How it was run: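 Resazurin reduction (CellTiter Blue, 1:6 in fresh medium) read at ex 544/em 590 nm marks viability loss relative to DMSO. Cells: primary rat cortical neuron networks on microelectrode arrays, treated after baseline recording at 13 or 15 days in vitro.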

[2] = CCTE_Shafer_MEA_dev_active_electrodes_number: CCTE's Neural Network Formation Assay for Number of Active Electrodes, Shafer Lab (AID 2284040; active means hit-call score of the fitted dose curve at least 0.9, where 1 is the maximum;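 on AC50: potency for loss of active electrodes versus DMSO so lower counts are hits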)
How it was run: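 Developing rat cortical networks on MEAs, exposed DIV 0–12. Value is the AUC of active-electrode counts (≥5 spikes/min) from days 5, 7, 9, 12, relative to DMSO.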

[3] = CCTE_Shafer_MEA_dev_burst_rate: CCTE's Neural Network Formation Assay for Burst Rate, Shafer Lab (AID 2284042);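 on AC50: potency for loss of burst rate below DMSO control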
How it was run: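 Exposure ran continuously over 12 days of network development in rat cortical cultures, with compound refreshed during full media changes on DIV 5 and 9. Single-electrode bursts per recording time, well-mean over active electrodes, trapezoidal AUC across days 5–12, fitted downward relative to DMSO.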

[4] = CCTE_Shafer_MEA_dev_bursting_electrodes_number: CCTE's Neural Network Formation Assay for Number of Bursting Electrodes, Shafer Lab (AID 2284043; active means hit-call score of the fitted dose curve at least 0.9, where 1 is the maximum;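 on AC50: potency is for loss of bursting electrodes relative to DMSO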)
How it was run: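 Number of electrodes reaching ≥1 burst every 2 min was recorded at DIV 5, 7, 9 and 12 and collapsed as trapezoidal area under the curve. Cultures were rat cortical neurons on MEA plates, dosed continuously from plating with medium and treatment refreshed on DIV 5 and 9.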

[5] = CCTE_Shafer_MEA_dev_per_burst_interspike_interval: CCTE's Neural Network Formation Assay for Burst Interspike Interval, Shafer Lab (AID 2284044);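 further: mean spike spacing inside bursts as AUC over recordings on days 5 7 9 12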;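 on AC50: potency for a decrease of within-burst interspike interval below DMSO level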
How it was run: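 Neurons from rat cortex plated onto PEI-coated MEA wells with laminin […] at 1.5 x 10^5 cells/well, then treated from day 0. Media and compound fully replaced on DIV 5 and 9. Extracellular spontaneous firing recorded four times; interspike interval per burst summarised as AUC.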

[6] = CCTE_Shafer_MEA_dev_interburst_interval_mean: CCTE's Neural Network Formation Assay for Mean Interburst Interval, Shafer Lab (AID 2284046);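 further: well-mean interburst interval of bursting electrodes as AUC over four recording days; curve fitted for decrease in interburst interval relative to DMSO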
How it was run: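 Primary rat cortical neurons on PEI-coated 48-well MEA plates (laminin added with cells at plating) (16 electrodes/well), exposed from plating day 0 with renewal at DIV 5 and 9. Mean inter-burst interval averaged over bursting electrodes, AUC across days 5, 7, 9, 12; DMSO baseline.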

[7] = CCTE_Shafer_MEA_dev_inter_network_spike_interval_mean: CCTE's Neural Network Formation Assay for Mean Inter-network Spike Interval, Shafer Lab (AID 2284047);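 on AC50: potency for a decrease in mean inter-network spike interval below DMSO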
How it was run: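 Mean time between consecutive network-spike peaks, recorded extracellularly (adaptive spike detection) on DIV 5, 7, 9 and 12, summarized as trapezoidal AUC. Rat cortical cultures on MEAs dosed continuously days 0–12, re-dosed at feeds; loss-of-signal fit relative to DMSO.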

[8] = CCTE_Shafer_MEA_dev_network_spike_number: CCTE's Neural Network Formation Assay for Number of Network Spikes, Shafer Lab (AID 2284048);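 further: synchronized bursts across electrodes counted on days 5 7 9 12 and integrated as AUC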;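 on AC50: fit as a loss of signal meaning fewer network spikes than DMSO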
How it was run: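 Number of network spikes (coordinated firing across electrodes) recorded on days 5, 7, 9 and 12 and summarised as area under the curve. Rat cortical cultures on MEA, continuous compound exposure with full medium/treatment exchange at DIV 5 and 9.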

[9] = CCTE_Shafer_MEA_dev_network_spike_peak: CCTE's Neural Network Formation Assay for Mean Number of Electrodes in Network Spike, Shafer Lab (AID 2284049);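 on AC50: fitted for loss of signal meaning fewer electrodes in network spikes than DMSO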
How it was run: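 Rat cortical primary culture, 1.5 x 10^5 cells/well, 48-well MEA (16 electrodes/well). Dosing day 0 through DIV 12, full media/compound exchange DIV 5, 9. AxIS adaptive spike detection; AUC over days 5/7/9/12; loss-of-signal vs DMSO.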

[10] = CCTE_Shafer_MEA_dev_spike_duration_mean: CCTE's Neural Network Formation Assay for Mean Spike Duration, Shafer Lab (AID 2284051);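 further: mean network spike duration pooled as area under curve over DIV 5 to 12 recordings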;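 on AC50: potency for a decrease in mean network spike duration versus DMSO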
How it was run: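 Spontaneous activity was recorded on days 5, 7, 9 and 12 from rat cortical cultures grown on microelectrode arrays and dosed continuously from day 0, with media and compound renewed after the DIV 5 and 9 recordings. Network-spike duration was collapsed by area under the curve.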

[11] = CCTE_Shafer_MEA_dev_network_spike_duration_std: CCTE's Neural Network Formation Assay for Standard Deviation of Network Spike Duration, Shafer Lab (AID 2284052);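 further: hits are decreases in network spike duration SD versus DMSO vehicle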
How it was run: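 Network spike duration variability was collapsed across recordings on days 5, 7, 9 and 12 by trapezoidal area-under-curve and fitted downward against DMSO. Cultures were rat cortical neurons on PEI-coated MEA plates, dosed continuously from plating, refed with compound DIV 5/9.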

[12] = CCTE_Shafer_MEA_dev_per_network_spike_spike_number_mean: CCTE's Neural Network Formation Assay for Mean Number of Spikes in a Network Spike, Shafer Lab (AID 2284053);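 on AC50: fitted as decrease in spikes per network spike relative to DMSO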
How it was run: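 Mean spike count within each network spike, taken in a 0.05 s window at its peak, was recorded on days 5, 7, 9 and 12 and integrated as trapezoidal area under the curve. Rat cortical cultures on MEA plates received continuous compound from day 0, refreshed at medium changes on DIV 5 and 9.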

[13] = CCTE_Shafer_MEA_dev_per_network_spike_spike_percent: CCTE's Neural Network Formation Assay for Percent of Spikes in a Network Spike, Shafer Lab (AID 2284054)
How it was run: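 Metric: fraction of spikes falling in a 0.05 s window at network-spike peaks. Recordings were made on days 5, 7, 9 and 12 and collapsed by trapezoidal AUC. Cultures were rat cortical neurons on MEA plates, dosed continuously from plating, re-dosed at media changes.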

[14] = CCTE_Shafer_MEA_dev_LDH: CCTE's Lactate Dehydrogenase Assay for Cytotoxicity in the Neural Network Formation Assay, Shafer Lab (AID 2284068; active means hit-call score of the fitted dose curve at least 0.9, where 1 is the maximum;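 further: exposure for twelve days from plating with re-dosing on DIV 5 and 9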)
How it was run: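 Primary rat cortical neurons were cultured on PEI-coated MEA plates and exposed from plating through day 12, with compound renewed at medium changes on DIV 5 and 9. LDH activity was read spectrophotometrically; loss of signal versus DMSO indicates reduced viability.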

[15] = system: DIO2 (gene 1734); assay: CCTE_GLTED_hDIO2: CCTE's human Deiodinase 2 (DIO2) Inhibition Assay, Great Lakes Toxicology and Ecology Division (GLTED) Lab (AID 2284050; active means hit-call score of the fitted dose curve at least 0.9, where 1 is the maximum)
How it was run: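 Readout: absorbance from Sandell-Kolthoff detection of free iodide released by human DIO2 during a 3 h incubation with chemical. Cell-free format, n=3; activity fitted relative to DMSO negative control.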

[16] = system: DIO3 (gene 1735); assay: CCTE_GLTED_hDIO3: CCTE's human Deiodinase 3 (DIO3) Inhibition Assay, Great Lakes Toxicology and Ecology Division (GLTED) Lab (AID 2284055; active means hit-call score of the fitted dose curve at least 0.9, where 1 is the maximum;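 further: potency is for inhibition seen as loss of released iodide signal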)
How it was run: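 hDIO3 (adenovirus-expressed) + test chemical, 3 h incubation; free iodide quantified by Sandell-Kolthoff reaction, absorbance read-out. DMSO negative control, n=3.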

[17] = CCTE_Deisenroth_AIME_384WELL_CTox_Active: Cytotoxicity Assessment (CTOX) in CCTE's 384-well Estrogen Receptor Transactivation Assay with AIME metabolic competence (metabolism positive), Deisenroth Lab (AID 2284037; active means hit-call score of the fitted dose curve at least 0.9, where 1 is the maximum;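 further: chemicals first conditioned 2 h by alginate-bound induced rat liver S9 before cells; activity means signal loss indicating cell death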)
How it was run: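 Cytotoxicity in VM7Luc4E2 breast cells, 24 hour, measured as protease-substrate fluorescence loss, after 2-hour metabolic conditioning with induced rat hepatic S9 in alginate microspheres. Concentrations 0.002 - 200 uM, 10 points, bidirectional fitting.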

[18] = CCTE_Deisenroth_AIME_384WELL_CTox_Inactive: Cytotoxicity Assessment (CTOX) in CCTE's 384-well Estrogen Receptor Transactivation Assay without AIME metabolic competence (metabolism negative), Deisenroth Lab (AID 2284039; active means hit-call score of the fitted dose curve at least 0.9, where 1 is the maximum;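 further: cell viability via live-cell protease substrate cleaved to fluorescent probe; cells exposed 24 h to medium preincubated 2 h with alginate-water beads without S9; loss of fluorescence signal means loss of viability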)
How it was run: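 Fluorescent protease-substrate viability readout after 24 h exposure of VM7Luc4E2 cells to conditioned medium. Chemicals (0.002–200 uM) first sat 2 h over alginate-water beads, no S9. Data fitted bidirectionally, loss of signal meaning viability loss.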

Measured: AC50

Nc1c(Cl)c(F)nc(OCC(=O)O)c1Cl
inactive: [1]

CN/C(=N\[N+](=O)[O-])NCc1cnc(Cl)s1
inactive: [2] | [3] | [4] | [5] | [6] | [7] | [8] | [9] | [10] | [11] | [12] | [13] | [14]

CC(C)(C)C(=O)C(Oc1ccc(Cl)cc1)n1cncn1 (centres undefined)
active: [2] 38.7 µM | [4] 39.6 µM | [9] 38.7 µM | [10] 40.2 µM | [12] 35.5 µM | [13] 45.9 µM | [14] 37.5 µM
inactive: [3] | [5] | [6] | [7] | [8] | [11]

O=C(Nc1ccccc1-c1ccc(Cl)cc1)c1cccnc1Cl
inactive: [2] | [3] | [4] | [5] | [6] | [7] | [8] | [9] | [10] | [11] | [12] | [13] | [14]
active: [2] 9.92 µM | [3] 4.18 µM and 3.1 nM | [4] 7.09 µM | [5] 5.35 µM | [6] 2.59 µM | [7] 0.01 µM | [9] 9.92 µM | [10] 4.26 µM | [11] 1.14 µM | [12] 1.13 µM | [14] 50 µM

O=C1C2CC=CCC2C(=O)N1SC(Cl)(Cl)Cl (centres undefined)
active: [2] 9.85 µM | [4] 9.85 µM and 1.97 µM | [5] 16.2 µM | [6] 9.95 µM | [9] 9.85 µM and 16.2 µM | [10] 9.85 µM | [12] 9.85 µM | [13] 15.6 µM | [14] 15.9 µM and 13.8 µM
inactive: [2] | [3] | [5] | [6] | [7] | [8] | [10] | [11] | [12] | [13]

Cn1c(-c2ccccc2)cc(-c2ccccc2)[n+]1C
inactive: [1]

CC(C)C1(C)N=C(c2ncccc2C(=O)O)NC1=O (centres undefined)
inactive: [1]

N#CN=C1SCCN1Cc1ccc(Cl)nc1
inactive: [2] | [3] | [4] | [5] | [6] | [7] | [8] | [9] | [10] | [11] | [12] | [13] | [14] | [1]

Clc1nc(Cl)nc(Nc2ccccc2Cl)n1
inactive: [1]

CCCN(CC)CC1COC2(CCC(C(C)(C)C)CC2)O1 (centres undefined)
active: [2] 0.246 µM | [3] 0.136 µM | [4] 0.223 µM | [5] 0.234 µM | [6] 0.325 µM | [7] 0.257 µM | [8] 93.3 nM | [9] 0.305 µM | [10] 0.275 µM | [11] 0.0662 µM | [12] 0.272 µM | [13] 0.266 µM | [14] 0.168 µM

CC1(C)CCC(=Cc2ccc(Cl)cc2)C1(O)Cn1cncn1 (centres undefined)
inactive: [1]

CCN(CC)c1nc(C)cc(OP(=S)(OC)OC)n1
inactive: [3] | [5] | [7] | [8] | [11]
active: [2] 33 µM | [4] 30.5 µM | [6] 88.6 µM | [9] 30.8 µM | [15] 31.1 µM | [10] 50 µM | [12] 29.5 µM | [13] 28 µM | [16] 25.3 µM | [14] 29.2 µM

CCNC(=O)NC(=O)C(C#N)=NOC
inactive: [2] | [3] | [4] | [5] | [6] | [7] | [8] | [9] | [10] | [11] | [12] | [13] | [14]

CNC(=O)Oc1cccc2ccccc12
active: [2] 15 µM | [3] 4.84 µM | [4] 15 µM | [8] 1000 nM | [9] 20.3 µM and 22.6 µM | [12] 20.1 µM | [13] 15 µM and 5.05 µM | [14] 15 µM and 25.1 µM
inactive: [3] | [5] | [6] | [7] | [8] | [10] | [11] | [12] | [1]

CS(=O)(=O)c1ccc(C(=O)C2C(=O)CCCC2=O)c([N+](=O)[O-])c1
inactive: [2] | [3] | [4] | [5] | [6] | [7] | [8] | [9] | [10] | [11] | [12] | [13] | [14]
active: [15] 24.8 µM | [16] 46.3 µM

Cc1c(COC(=O)[C@@H]2[C@H](/C=C(\Cl)C(F)(F)F)C2(C)C)cccc1-c1ccccc1
active: [2] 2.84 µM and 3.36 µM | [3] 768 nM and 2.7 µM | [4] 1.56 µM and 1.65 µM | [5] 3.23 µM and 3.43 µM | [6] 2.8 µM and 2.26 µM | [7] 2.3 µM | [8] 91.2 nM and 495 nM | [9] 1.51 µM and 1.19 µM | [10] 2.33 µM and 2.32 µM | [11] 2.29 µM and 2.33 µM | [12] 665 nM and 864 nM | [13] 440 nM and 649 nM | [14] 17.5 µM and 11.2 µM
inactive: [7]

OC(c1ccc(Cl)cc1)(c1ccc(Cl)cc1)C(Cl)(Cl)Cl
active: [15] 76.4 µM | [16] 15.8 µM
inactive: [1]

Cc1ccc(N=CN(C)C=Nc2ccc(C)cc2C)c(C)c1
inactive: [17] | [1]

CC1(C)C(C(=O)OC(C#N)c2cccc(Oc3ccccc3)c2)C1(C)C (centres undefined)
active: [2] 19 µM | [4] 15.4 µM | [5] 18.5 µM | [7] 2.56 µM | [8] 515 nM | [9] 13.5 µM | [10] 16.2 µM | [12] 10 µM | [13] 4.54 µM | [14] 17.8 µM
inactive: [3] | [6] | [11]

CC1(C)C(C=C(Cl)Cl)C1C(=O)OC(C#N)c1cccc(Oc2ccccc2)c1 (centres undefined)
inactive: [2] | [3] | [4] | [5] | [6] | [7] | [8] | [9] | [10] | [11] | [12] | [13] | [14] | [1]
active: [18] 2.33 µM | [2] 9 µM | [3] 3.77 µM | [4] 6.24 µM | [6] 3.49 µM | [8] 2980 nM | [9] 11.4 µM | [10] 6.93 µM | [11] 2.2 µM | [12] 6.97 µM | [13] 8.41 µM

O=c1n(Cl)c(=O)n(Cl)c(=O)n1Cl
inactive: [18]
